High-throughput results (PubChem BioAssay)
ALR H2O2 inh: human ALR oxidase inhibition via reduced H2O2; P55789; purified ALR, DTT oxidation, H2O2 HRP-luminol luminescence; inhibition, % (concentration not given with the values); 3.8% of 290,000 active; AID 485317;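 active means mean replicate inhibition above about 79%, with every replicate also reaching it, limit read from the data; inconclusive means only one of the two criteria met; inactive means mean below limit and not every replicate reaching it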
Target sequence (P55789 whole entry, looked up): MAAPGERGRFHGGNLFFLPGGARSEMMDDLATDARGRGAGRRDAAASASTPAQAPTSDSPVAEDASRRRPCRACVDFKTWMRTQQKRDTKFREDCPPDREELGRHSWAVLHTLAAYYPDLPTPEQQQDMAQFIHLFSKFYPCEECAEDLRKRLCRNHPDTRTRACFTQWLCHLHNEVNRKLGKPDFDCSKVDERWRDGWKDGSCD
MLLE-PAM2 inh: inhibitors of microRNA-mediated deadenylation, human PABP1 MLLE binding | AID 588489 | 0.36% of 360,000 active | GST-MLLE / FITC-PAM2 fluorescence polarization | inhibition, % at 20 µM | P11940; in the data active means inhibition above about 35%, passing the limit was not always enough;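 further: plate controls were DMSO wells with GST-MLLE for no effect and wells lacking GST-MLLE protein for full effect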
UBC9 SUMO inh: SUMOylation inhibition; AID 2006; inhibition, % at 35 µM; P63279; HTRF SUMOylation assay, SAE1/SAE2 + UBC9, in vitro; 0.36% of 290,000 active; in the data active means inhibition above about 50%, passing the limit was not always enough; inconclusive means no clear call, values can overlap the other calls
Efflux pump inh: blocks antifungal efflux pumps in multiplex yeast assay. inhibition, % at 10 µM. S. cerevisiae Candida pump triplex, Nile Red efflux. 0.44% of 330,000 active. AID 485275;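 active means plate passing quality check with inhibition over a set limit, or well fluorescence over plate mean plus 4 SD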;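 further: Nile Red retained in pooled yeast measured as flow cytometry median fluorescence; 0% = buffer negative control and 100% = Enniatin B positive control; higher means more Nile Red kept so more efflux inhibition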
PABP polyA inh: PABP-poly(A) binding inhibition; P11940; PABP-poly(A) RNA binding, fluorescence polarization; inhibition, % at 35 µM; 1% of 290,000 active; AID 2014;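 further: calls also rest on retests at 20 µM and on dose response follow-up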
eIF4H FP inh: inhibitors of RNA binding by human eIF4H; Q15056; eIF4H fluorescence polarization binding assay; inhibition, % at 35 µM; 0.94% of 290,000 active;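 further: calls also rest on retests at 20 µM and on dose response follow-up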
Numbers without * were called inactive; ? = inconclusive; . = no result shown; + = active, no number. This is a sample that favours compounds with a hit; in the whole collection about 4.7% have one here. Unless noted, how the calls were made is not given here.

SMILES	ALR H2O2 inh	MLLE-PAM2 inh	UBC9 SUMO inh	Efflux pump inh	PABP polyA inh	eIF4H FP inh
C[C@@H]1CN([C@@H](C)CO)S(=O)(=O)c2ccc(Br)cc2O[C@H]1CN(C)C(=O)Nc1ccc(C(F)(F)F)cc1	.	13	.	.	.	.
CCCn1c(NCc2c[nH]c3ccccc23)nc2ccccc21	.	-3	-15	0	-8	-3
O=C(NC(=S)Nc1ccc(S(=O)(=O)N2CCCCC2)cc1)c1cccs1	.	44*	-9	0	-1	2
CCCS(=O)(=O)NC(=O)C1(C)CCCN(C(=O)Cc2ccc3ccccc3c2)C1 (stereo unspecified)	.	18	.	.	.	.
CC(=O)OC1COC(OC(C)=O)CO1 (stereo unspecified)	.	-8	.	.	.	.
O=C(N/N=C/c1ccc(F)c(F)c1)c1cccc(S(=O)(=O)N2CCCCC2)c1	.	18	.	0	.	.
CCOC(=O)C1CCN(Cc2ccc(N(C)C)cc2)CC1	99*	-37	5	0	-6	7
CCOc1ccc(NC(=O)CN(C)C(=O)c2ccccc2CCc2ccccc2)cc1OCC	-26	9	.	0	.	.
Cc1cc(NC(=O)Nc2cc(C)nn2-c2ccccc2)n(-c2ccccc2)n1	-11	4	7	0	-8	-2
CCOC(=O)C(=O)Nc1nccs1	.	3	14	0	-13	-8
Cc1ccc(/C=N/Nc2ccc(C(=O)O)cc2)o1	98*	16	3	0	20	0
CC1(C)C(=O)Nc2ccccc2N1C(=O)COC(=O)Cc1ccccc1F	-14	6	.	0	.	.
OCC1CCCN(C(=S)Nc2ccc(Nc3ccccc3)cc2)C1 (stereo unspecified)	100*	-90	2	0	53*	?
Cc1noc(C)c1NC(=O)N(C)C[C@H]1Oc2ccc(NC(=O)Cn3cnnn3)cc2C(=O)N([C@H](C)CO)C[C@@H]1C	.	-6	.	0	.	.
Nc1cccc(-c2nc3ccccc3s2)c1	99*	-9	32	0	-1	-6
N#CC1=C(N)C(C#N)(C#N)C(c2ccncc2)C2CN(C(=O)OCc3ccccc3)CC=C12 (stereo unspecified)	10	13	-13	0	9.4*	75*
CCC1(C)Cc2c(sc3[nH]c(=O)[nH]c(=O)c23)CS1 (stereo unspecified)	18	32	21	0	66*	66*
CCOC(=O)c1ccc(NC(=O)CSc2nc(C)cc(=O)[nH]2)cc1	99*	-7	28	0	18*	81*
O=C(CSc1nc(=O)n(CCCN2CCOCC2)c2c1CCCC2)Nc1ccc(F)cc1	28	-3	.	0	.	.
CN(C)C(=O)c1cn(-c2ccccc2)nc1-c1cc2ccccc2o1	-7	-7	16	0	2	-6
O=c1c(C(c2ccc(O)cc2)c2c(O)nc3n(c2=O)CCS3)c(O)nc2n1CCS2	.	24	2	0	21	28
CCC(C)(C)n1nnnc1CN1CCN(c2ccc(OC)cc2)CC1	94*	-20	14	0	-12	5
COc1ccc(-c2nc(CSCC(=O)NCCCN3CCCC3=O)c(C)o2)cc1	96*	-1	2	0	0	-21
C/C(=N\NC(=O)CCC(=O)Nc1ccccc1)c1cccs1	0	4	12	0	88	1.1*
Cc1ccc(N2C(=O)CC(Sc3nccc(C)n3)C2=O)cc1 (stereo unspecified)	-1	22	15	0	3	4
SMILES	ALR H2O2 inh	MLLE-PAM2 inh	UBC9 SUMO inh	Efflux pump inh	PABP polyA inh	eIF4H FP inh
Cc1ccc(-c2n[nH]c(=S)n2/N=C/c2ccc(C(=O)O)cc2)cc1	90*	-19	-8	0	-6	-13
CCOC(=O)CSC1=N/C(=C\c2cc(OC)c(OC)c(OC)c2)C(=O)N1C	-7	42*	14	0	0	-2
CC(C)(C)OC(=O)C[C@H]1C/C=C\C[C@@H](CC(=O)NCCO)C(=O)N[C@H](Cc2ccccc2)COC1=O	.	17	.	1	.	.
O=C(O)c1cn(Cc2ccccc2)nc1-c1cccnc1	-6	-7	-8	0	-11	-6
CCc1ccc(CCC(=O)Nc2sc3c(c2C#N)CCCC3)o1	0	1	8	0	1	8
CCSCc1nnc(SCC(=O)Nc2nc3ccccc3s2)n1C	-1	-113	5	0	60*	3.0*
CC1CC(C)CN(CC(=O)N2CCc3[nH]c4ccccc4c3C2)C1 (stereo unspecified)	-16	11	7	0	106*	126*
CCC(CC)CN1C(N(C)C)=NC[C@@H]1CC(C)C	.	10	.	0	.	.
O=C(CCSCCC(=O)NCc1ccco1)NCc1ccco1	5	.	14	0	-2	19
CCN(CC)c1ccc(NC(=O)CSc2nc(C)cc(=O)[nH]2)cc1	99*	10	1	1	-8	-8
CC(C)(C)NC(=O)Cn1nnc(-c2cccs2)n1	-16	12	3	0	+	65*
CCOCc1cnc(C)nc1NCC(=O)c1c(C)[nH]c2ccc(OC)cc12	-7	-102	-8	0	54*	+
CCOc1nc2cnccc2n(CC(=O)Nc2cccc(C)c2C)c1=O	1	3	0	0	0	-4
COc1cc(C[C@@H](CO)[C@H](CO)Cc2ccc(O)c(OC)c2)ccc1O	97*	.	.	0	.	.
CCC(=O)Nc1cc2c3c(c1)CCC(=O)N3CCC2	2	-2	8	0	-7	-1
c1cn2c(NC3CCCC3)c(-c3ccc(N4CCOCC4)cc3)nc2cn1	99*	3	19	0	-3	-2
NC(c1csc(Nc2ccc(C(=O)c3ccccc3)cc2)n1)c1ccccc1Cl (stereo unspecified)	.	-43	.	.	.	.
Cc1cc(/C=C(\C#N)C(=O)NCc2ccccc2)c(C)[nH]1	.	2	.	.	.	.
N#C/C(=C\c1ccc(-c2cccc(Cl)c2)o1)C(=O)Nc1cccc2cccnc12	-3	-7	15	0	86*	82*
CN(C)Cc1c(O)ccc2c3c(c(=O)oc12)CCCCC3	90*	3	48	0	4	-1
CCN(C[C@H]1N[C@@](C)(C(=O)OC)[C@H]2C(=O)N(C)C(=O)[C@@H]12)C(=O)C1CCCCC1	.	1	.	-1	.	.
COc1ccc(C)cc1NC(=O)c1cc(S(=O)(=O)N2CCCCC2)ccc1N1CCOCC1	-4	-5	.	0	.	.
O=C(NC(=S)N1CCCc2ccccc21)c1ccccc1	99*	34	12	0	16	3
CN(C)c1ccc(C(c2nnnn2C(C)(C)C)N2CCN(C(=O)c3ccco3)CC2)cc1 (stereo unspecified)	90*	6	17	0	-1	3
